Bioassay records deposited in PubChem by Broad Institute.
Shown are actives, neighbours in structure and some others; about 3.1% of the full set was active somewhere.
Rtt109 Vps75: blocks Candida albicans Rtt109/Vps75 acetyltransferase activity; hit rate 0.16% among 330,000; Q5AAJ8; AID 540336; inhibition, % at 34.9 µM; purified Rtt109/Vps75, ThioGlo CoA-SH fluorescence, 4 h;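 active = inhibition of at least 50% in every replicate; inconclusive = best replicate reaches 50% inhibition but some replicates fall short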
Target sequence (Q5AAJ8 whole entry, looked up): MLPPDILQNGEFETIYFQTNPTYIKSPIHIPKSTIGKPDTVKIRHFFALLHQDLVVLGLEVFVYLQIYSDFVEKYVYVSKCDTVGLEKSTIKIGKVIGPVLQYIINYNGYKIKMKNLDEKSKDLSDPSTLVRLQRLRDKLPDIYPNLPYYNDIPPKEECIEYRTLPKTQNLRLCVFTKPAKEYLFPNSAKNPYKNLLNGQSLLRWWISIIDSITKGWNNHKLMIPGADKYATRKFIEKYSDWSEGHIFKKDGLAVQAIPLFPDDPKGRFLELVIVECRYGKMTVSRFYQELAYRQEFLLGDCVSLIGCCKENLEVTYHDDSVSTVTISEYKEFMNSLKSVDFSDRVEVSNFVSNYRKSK
esBAF inh: blocks esBAF chromatin remodeling in mouse ES cells; Bmi1-luciferase knock-in reporter, 24 h; 100% = twice the neutral-well signal; hit rate 2% among 350,000; reporter increase, % at 12.5 µM; AID 602393; in the data active = activation above about 40%; inconclusive = no clear call, values can overlap the other calls;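 also: a rise in the Bmi1 reporter signal indicates esBAF inhibition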
Wnt bcat act: activates Wnt/beta-catenin signaling in a reporter cell assay. activator, plate reader. activation, % at 9.35 µM. hit rate 1.2% among 300,000; in the data active = activation above about 30%, passing the limit was not always enough; inconclusive = no clear call, values can overlap the other calls
Statin myotox sup: protects C2C12 myotubes from simvastatin toxicity; rescue of ATP level, % at 7.49 µM; AID 602340; ATP luminescence, 48 h; scaled: DMSO 0, geranylgeraniol control 100; hit rate 0.78% among 330,000;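 active = mean ATP rescue above about 67%, or every replicate alone reaching that limit, limit read from the data, passing the limit was not always enough; inconclusive = no clear call, values can overlap the other calls; inactive = mean under the limit and some replicate under it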;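 also: myotubes were challenged with 10 µM simvastatin during compound exposure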
MITF TRPM1 HTS: activators of MITF-driven TRPM1 promoter activity in SK-MEL-5 cells. activation, % at 12.5 µM. SK-MEL-5 TRPM1-promoter luciferase, 24 h; % of positive control, neutral wells = 0. hit rate 0.75% among 300,000;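 active = mean activation of at least 80% with every replicate also reaching 80%; inconclusive = mean reaches 80% but some replicate falls short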
Numbers stand for hits; . = inactive; ? = inconclusive; / = not tested or not shown.

SMILES	Rtt109 Vps75	esBAF inh	Wnt bcat act	Statin myotox sup	MITF TRPM1 HTS
COc1ccc2oc(C(=O)NN3C(C)CCCC3C)c(C)c2c1 (configuration not stated)	.	/	.	/	.
Cc1ccc(NC(=O)CC(NC(=O)c2ccccc2Cl)c2ccccc2)nc1 (configuration not stated)	.	.	.	.	.
Cc1[nH]nc2c1/C(=N\O)CC(C)(C)C2	.	.	.	101	/
CSc1ncc(C(=O)Nc2ccc(C(C)=O)cc2)c(-c2ccccc2)n1	.	61	.	.	.
C[C@@H]1CN([C@H](C)CO)C(=O)c2cc(NS(=O)(=O)c3cn(C)cn3)ccc2O[C@@H](C)CCCCO[C@@H]1CN(C)S(=O)(=O)c1ccccc1	/	.	/	/	/
CCOC(=O)c1ccc(NS(=O)(=O)c2ccc(-c3coc(C)n3)cc2)cc1	.	.	.	93	.
C[C@H]1CN([C@@H](C)CO)C(=O)c2cc(NS(=O)(=O)c3cccs3)ccc2O[C@@H]1CN(C)Cc1ccc(Cl)c(Cl)c1	/	.	/	.	/
CCOc1ccc(S(=O)(=O)NCC(=O)N(C)Cc2cccnc2)cc1	.	.	/	109	.
CCC(=O)Nc1ccc(NC(=O)c2cc3ccccc3o2)c(OC)c1	.	42.7	.	.	/
CCC(=O)c1ccc(OCc2ccccc2)c(OC)c1	.	94.7	/	.	100.5
COc1ccccc1C(=O)Nc1ccc2c(c1)C(=O)N(C)[C@H]1CC[C@@H](CC(=O)NCc3ccc(Cl)c(Cl)c3)O[C@H]1CO2	/	.	/	.	/
C/C=C/c1cnc2c(c1)C(=O)N([C@H](C)CO)C[C@H](C)[C@H](CN(C)Cc1ccc3c(c1)OCO3)O2	/	.	/	.	/
O=C(NC1CCC1)[C@H]1[C@H](CO)[C@H]2Cn3c(ccc(-c4ccncc4)c3=O)[C@@H]1N2Cc1cocn1	/	.	/	.	/
CNC[C@H]1OCCCC[C@@H](C)Oc2ccc(NC(=O)Nc3ccccc3)cc2C(=O)N([C@H](C)CO)C[C@H]1C	/	.	/	.	/
COc1ccccc1N(CC(=O)N1CCCCCC1)S(=O)(=O)c1ccc(C)cc1	.	.	.	91	.
S=C(c1ccc(-c2cc(Cl)ccc2Cl)o1)N1CCCCC1	.	/	/	/	.
COc1ccc(NC(=O)CSc2nc(C)cs2)cc1OC	.	.	/	.	.
O=C(c1ccco1)N(CCCN1CCOCC1)c1nc(-c2ccc(F)cc2)cs1	/	.	/	.	.
COc1cc2sc3cc(NCc4ccc5c(c4)OCO5)ccc3c(=O)c2cc1OC	.	.	.	.	.
CC(C)CC(=O)NC(=S)Nc1ccc(Cl)cn1	.	48.6	.	.	.
N#C/C(=C\c1ccc[nH]1)C(=O)Nc1ccccc1[N+](=O)[O-]	.	63	.	.	.
CN(C)CCCNc1ncnc2c1cnn2-c1ccccc1	.	.	.	.	.
C[C@@H]1CN([C@H](C)CO)S(=O)(=O)c2ccc(C#C[C@@H](C)O)cc2O[C@H]1CN(C)C(=O)c1ccccc1	/	.	/	.	/
O=C(C[C@@H]1CC[C@H]2[C@@H](COC[C@@H](O)CN2S(=O)(=O)c2ccccc2)O1)NCCN1CCCCC1	/	.	/	.	/
COc1ccc(-c2csc(N(Cc3ccco3)C(=O)c3cccs3)n2)cc1	.	.	41	.	.
SMILES	Rtt109 Vps75	esBAF inh	Wnt bcat act	Statin myotox sup	MITF TRPM1 HTS
CCOC(=O)c1c(C)[nH]c(C(=O)OCC(=O)NCc2ccco2)c1C	/	49	/	.	/
COc1ccc(-c2nc(N)n[nH]2)cc1	.	.	/	.	.
CCCCOc1ncnc2c1[nH]c1ccc(C)cc12	/	/	43	/	/
C/C(N)=C(/C#N)C(=O)COC(=O)c1cc(C)n(-c2ccc(F)cc2)c1C	?	67.5	.	.	.
C[C@@H]1CCCCO[C@@H](CN(C)C(=O)Nc2ccc(C(F)(F)F)cc2)[C@@H](C)CN([C@@H](C)CO)C(=O)c2cc(N(C)C)ccc2O1	/	.	/	.	/
COc1cc(OC)cc(C(=O)Oc2ccc(/C=N/Nc3nc4ccccc4s3)cc2OC)c1	.	/	41	/	.
C[C@H]1CCCCO[C@@H](CN(C)C(=O)Nc2ccc3c(c2)OCO3)[C@@H](C)CN([C@@H](C)CO)C(=O)c2cc(NS(=O)(=O)c3cccs3)ccc2O1	/	.	/	83.9	/
O=C(C1CCCN(S(=O)(=O)c2ccc(F)cc2)C1)N1CCOCC1 (configuration not stated)	.	55.2	43.3	.	.
C[C@@H]1CN([C@H](C)CO)C(=O)Cc2cc(NC(=O)Nc3ccccc3)ccc2O[C@@H]1CN(C)Cc1ccc(Oc2ccccc2)cc1	/	.	/	.	/
O=C(Nc1ccccc1)C(=O)Nc1cccnc1	.	.	41.3	.	.
CCOC(=O)Nc1ccc(Oc2ccccc2)cc1	.	53.9	55.0	.	89.9
COc1cccc(NC(=O)CSc2nc(C)cs2)c1	.	.	.	109	/
Cc1[nH]nc2c1C(=O)CC(C)(C)C2	.	.	/	.	.
Cc1cc(C(=O)OCC(=O)N2CCc3ccccc32)c(C)o1	.	50	/	.	.
C=CCSc1nc(N)c2c(C)c(C)sc2n1	.	46.2	.	.	/
COc1ccc(CCNc2oc(COc3ccccc3F)nc2C#N)cc1OC	.	.	/	.	.
Cc1cccc(C)c1N1CCN(C(=O)Nc2ccc3c(c2)OCCO3)CC1	.	.	44.5	.	/
COc1cccc(/C=C(\C#N)c2nc3ccc(C)cc3[nH]2)c1OCC(=O)O	.	51	.	.	.
CCOc1ccc(NC(=S)NC(C)C(c2ccccc2)N2CCN(C)CC2)cc1 (configuration not stated)	.	/	.	/	.
C=CCNc1ncnc2c1[nH]c1ccc(C)cc12	.	/	.	/	.
C[C@H]1CN([C@@H](C)CO)C(=O)Cc2cc(NC(=O)CCCCCC(=O)Nc3ccccc3N)ccc2O[C@H]1CN(C)S(=O)(=O)c1ccc(Cl)cc1	/	.	/	.	/
Nn1c(SCC(=O)Nc2ccc(F)cc2F)nnc1-c1cccnc1	.	.	/	111.8	.
COc1ccc(C2=NN(C(=O)c3cccs3)C(c3ccccc3O)C2)cc1 (configuration not stated)	.	/	.	/	.
C=CCN1C(=O)S/C(=C\c2ccc(N3CCOCC3)cc2C)C1=O	.	73	39	.	/
Cc1cccc(C(=O)OCC(=O)N2CCCCCC2)c1C	.	63.5	34.3	.	.
Cc1cc2c([nH]c3ccccc32)c2c1OC(C)(C)C=C2	.	92	.	.	91
COCCCN(C(=O)c1ccccc1)c1nc(-c2ccc(OC)cc2)cs1	.	.	.	.	/
Clc1ccccc1Nc1nc2ccccc2o1	.	.	60	.	.
Cc1ccc(C(=O)Cn2cnc3ccccc3c2=O)cc1	.	56.0	.	.	89.4
